Among the data in ChEMBL document CHEMBL1961873, “Compounds: GSK PKIS; Assays: Nanosyn kinase panel” (2012) are inhibition values, retold here.

Molecules are shown by their SMILES.

By inhibition is commonly meant the change of the read-out against control, counted positive when it falls.

The target of assay [1] is Serine/threonine-protein kinase pim-2 (Homo sapiens) (UniProt Q9P1W9). As to conditions: at 1 µM.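 Also: each value is a mean of the inhibition measurements against the kinase.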
Assay [2] deals with Serine/threonine-protein kinase pim-3 (Homo sapiens) (UniProt Q86V86). As to conditions: at 0.1 µM.
For assay [3] the target is unchanged. The following applies: at 1 µM.
The target in assay [4] is T1, MAP kinase-activated protein kinase 5 (Homo sapiens) (UniProt Q8IW41).
T1 sequence (whole entry): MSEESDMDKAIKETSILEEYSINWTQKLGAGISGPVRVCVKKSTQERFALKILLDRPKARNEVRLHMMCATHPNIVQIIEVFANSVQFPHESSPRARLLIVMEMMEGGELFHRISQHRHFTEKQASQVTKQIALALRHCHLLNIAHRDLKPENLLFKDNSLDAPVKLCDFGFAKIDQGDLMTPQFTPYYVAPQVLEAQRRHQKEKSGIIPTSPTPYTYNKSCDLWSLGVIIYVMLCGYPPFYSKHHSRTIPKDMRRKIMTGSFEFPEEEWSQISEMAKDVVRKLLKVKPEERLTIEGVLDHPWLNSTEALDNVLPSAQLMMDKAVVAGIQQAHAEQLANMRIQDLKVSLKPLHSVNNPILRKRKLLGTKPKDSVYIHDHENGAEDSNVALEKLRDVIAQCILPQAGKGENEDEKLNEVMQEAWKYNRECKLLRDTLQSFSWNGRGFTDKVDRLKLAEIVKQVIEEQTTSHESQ
As to conditions: at 0.1 µM.

The target of assay [5] is T1, MAP kinase-activated protein kinase 5 (Homo sapiens). The following applies: at 1 µM.
Assay [6] has as its target Serine/threonine-protein kinase SIK1 (Homo sapiens) (UniProt P57059). The following applies: at 0.1 µM.
The target is the same in assay [7]. The following applies: at 1 µM.
The target in assay [8] is Serine/threonine-protein kinase SIK2 (Homo sapiens) (UniProt Q9H0K1). As to conditions: at 0.1 µM.
Chain of Serine/threonine-protein kinase SIK2 (Homo sapiens) (Q9H0K1 whole entry, looked up): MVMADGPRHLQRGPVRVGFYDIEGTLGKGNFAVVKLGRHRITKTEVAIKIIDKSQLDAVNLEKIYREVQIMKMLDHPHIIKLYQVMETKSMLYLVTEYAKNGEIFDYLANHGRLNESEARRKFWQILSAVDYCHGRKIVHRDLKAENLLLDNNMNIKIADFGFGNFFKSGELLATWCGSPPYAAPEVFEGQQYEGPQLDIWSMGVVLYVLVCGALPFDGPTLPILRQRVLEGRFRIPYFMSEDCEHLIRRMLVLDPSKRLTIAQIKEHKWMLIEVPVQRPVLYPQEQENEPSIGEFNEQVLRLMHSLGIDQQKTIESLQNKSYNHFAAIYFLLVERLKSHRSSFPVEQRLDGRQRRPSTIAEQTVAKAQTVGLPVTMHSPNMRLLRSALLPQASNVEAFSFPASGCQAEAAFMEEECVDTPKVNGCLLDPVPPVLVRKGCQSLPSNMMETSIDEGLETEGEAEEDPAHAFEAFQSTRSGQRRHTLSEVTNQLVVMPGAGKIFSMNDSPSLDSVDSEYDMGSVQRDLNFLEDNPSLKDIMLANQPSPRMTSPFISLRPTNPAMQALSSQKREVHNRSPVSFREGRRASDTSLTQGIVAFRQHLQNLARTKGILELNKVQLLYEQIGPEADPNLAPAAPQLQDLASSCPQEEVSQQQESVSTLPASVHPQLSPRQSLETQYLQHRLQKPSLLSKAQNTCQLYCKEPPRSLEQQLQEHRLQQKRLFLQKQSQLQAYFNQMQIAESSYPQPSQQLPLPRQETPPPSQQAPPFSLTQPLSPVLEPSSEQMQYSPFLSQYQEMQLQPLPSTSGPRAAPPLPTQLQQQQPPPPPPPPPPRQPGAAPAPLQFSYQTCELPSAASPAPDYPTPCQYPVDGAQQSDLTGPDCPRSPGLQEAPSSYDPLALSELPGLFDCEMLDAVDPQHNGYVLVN
The target is the same in assay [9]. As to conditions: at 1 µM.
Assay [10] addresses T2, Serine/threonine-protein kinase TBK1 (Homo sapiens) (UniProt Q9UHD2).
T2 sequence (whole entry): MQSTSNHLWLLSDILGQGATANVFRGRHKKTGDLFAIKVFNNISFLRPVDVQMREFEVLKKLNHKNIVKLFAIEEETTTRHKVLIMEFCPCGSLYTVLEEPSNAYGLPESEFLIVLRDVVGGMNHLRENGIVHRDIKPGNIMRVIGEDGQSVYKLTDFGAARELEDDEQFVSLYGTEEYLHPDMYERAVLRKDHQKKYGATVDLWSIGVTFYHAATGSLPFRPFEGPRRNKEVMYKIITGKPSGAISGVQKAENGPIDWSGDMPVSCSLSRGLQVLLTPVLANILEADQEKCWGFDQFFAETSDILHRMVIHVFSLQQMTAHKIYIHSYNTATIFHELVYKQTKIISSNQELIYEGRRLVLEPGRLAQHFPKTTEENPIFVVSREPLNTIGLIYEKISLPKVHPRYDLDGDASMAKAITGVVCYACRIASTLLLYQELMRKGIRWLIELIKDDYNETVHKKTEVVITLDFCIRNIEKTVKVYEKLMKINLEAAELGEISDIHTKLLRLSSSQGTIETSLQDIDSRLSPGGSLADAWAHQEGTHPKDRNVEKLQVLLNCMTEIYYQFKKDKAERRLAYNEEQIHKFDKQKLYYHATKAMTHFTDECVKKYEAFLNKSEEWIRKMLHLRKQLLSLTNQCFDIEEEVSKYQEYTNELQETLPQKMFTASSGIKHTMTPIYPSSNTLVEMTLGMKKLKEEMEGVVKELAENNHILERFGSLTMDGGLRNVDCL
The following applies: at 0.1 µM.

The target in assay [11] is T2, Serine/threonine-protein kinase TBK1 (Homo sapiens). As to conditions: at 1 µM.
Assay [12] has as its target T3, Testis-specific serine/threonine-protein kinase 1 (Homo sapiens) (UniProt Q9BXA7).
T3 sequence (whole entry): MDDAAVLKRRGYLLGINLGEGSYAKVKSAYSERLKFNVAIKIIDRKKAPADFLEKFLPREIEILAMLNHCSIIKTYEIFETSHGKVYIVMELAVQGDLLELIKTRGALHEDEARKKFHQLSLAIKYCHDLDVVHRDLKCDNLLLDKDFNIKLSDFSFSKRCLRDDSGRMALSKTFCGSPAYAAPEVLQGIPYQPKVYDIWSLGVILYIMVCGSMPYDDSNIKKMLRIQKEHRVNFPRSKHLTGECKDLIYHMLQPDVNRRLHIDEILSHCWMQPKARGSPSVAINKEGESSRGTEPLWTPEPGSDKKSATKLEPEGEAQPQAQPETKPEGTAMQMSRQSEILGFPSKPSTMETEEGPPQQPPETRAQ
As to conditions: at 0.1 µM.

Assay [13] concerns the target T3, Testis-specific serine/threonine-protein kinase 1 (Homo sapiens). The following applies: at 1 µM.
The target of assay [14] is T4, Testis-specific serine/threonine-protein kinase 2 (Homo sapiens) (UniProt Q96PF2).
T4 sequence (whole entry): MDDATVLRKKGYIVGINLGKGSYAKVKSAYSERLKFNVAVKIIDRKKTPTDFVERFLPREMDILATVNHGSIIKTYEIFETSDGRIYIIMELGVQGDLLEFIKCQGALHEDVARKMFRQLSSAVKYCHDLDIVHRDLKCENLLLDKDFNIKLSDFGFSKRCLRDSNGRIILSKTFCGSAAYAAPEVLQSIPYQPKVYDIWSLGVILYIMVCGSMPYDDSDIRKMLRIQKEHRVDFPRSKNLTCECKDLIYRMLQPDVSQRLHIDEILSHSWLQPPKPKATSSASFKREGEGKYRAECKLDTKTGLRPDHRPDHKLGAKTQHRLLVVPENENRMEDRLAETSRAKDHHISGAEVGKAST
As to conditions: at 0.1 µM.

The target in assay [15] is T4, Testis-specific serine/threonine-protein kinase 2 (Homo sapiens). As to conditions: at 1 µM.
For assay [16], the target named is Casein kinase I isoform alpha (Homo sapiens) (UniProt P48729). The following applies: at 0.1 µM.
Chain of Casein kinase I isoform alpha (Homo sapiens) (P48729 2-337 limits assumed): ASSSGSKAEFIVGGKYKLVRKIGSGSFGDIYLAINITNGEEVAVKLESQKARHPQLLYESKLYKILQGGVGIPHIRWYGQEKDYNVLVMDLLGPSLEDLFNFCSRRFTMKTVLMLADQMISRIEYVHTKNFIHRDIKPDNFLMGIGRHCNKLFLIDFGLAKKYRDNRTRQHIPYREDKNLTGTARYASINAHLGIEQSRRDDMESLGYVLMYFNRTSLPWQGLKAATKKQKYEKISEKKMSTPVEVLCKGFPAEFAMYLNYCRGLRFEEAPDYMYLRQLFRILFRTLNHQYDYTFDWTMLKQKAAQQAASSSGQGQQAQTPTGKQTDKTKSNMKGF
The target is the same in assay [17]. As to conditions: at 1 µM.
For assay [18], the target named is Casein kinase I isoform gamma-1 (Homo sapiens) (UniProt Q9HCP0). As to conditions: at 0.1 µM.
Chain of Casein kinase I isoform gamma-1 (Homo sapiens) (Q9HCP0 whole entry, looked up, canonical isoform): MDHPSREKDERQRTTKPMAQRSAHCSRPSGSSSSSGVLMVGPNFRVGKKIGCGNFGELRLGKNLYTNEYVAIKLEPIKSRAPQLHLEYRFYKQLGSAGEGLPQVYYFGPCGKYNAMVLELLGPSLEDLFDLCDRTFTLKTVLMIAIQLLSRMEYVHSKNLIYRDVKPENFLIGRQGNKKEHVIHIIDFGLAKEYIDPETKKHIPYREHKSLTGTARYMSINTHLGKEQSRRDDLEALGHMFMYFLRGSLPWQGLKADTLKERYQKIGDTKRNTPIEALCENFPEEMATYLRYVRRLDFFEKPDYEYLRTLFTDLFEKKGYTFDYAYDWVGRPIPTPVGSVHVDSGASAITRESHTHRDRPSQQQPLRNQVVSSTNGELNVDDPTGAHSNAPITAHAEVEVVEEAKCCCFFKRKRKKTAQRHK
Assay [19] shares this target. The following applies: at 1 µM.
For assay [20], the target named is Casein kinase I isoform gamma-2 (Homo sapiens) (UniProt P78368). The following applies: at 0.1 µM.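 Also: values are mean inhibition figures reported as part of the GSK PKIS dataset.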
Chain of Casein kinase I isoform gamma-2 (Homo sapiens) (P78368 whole entry, looked up, canonical isoform): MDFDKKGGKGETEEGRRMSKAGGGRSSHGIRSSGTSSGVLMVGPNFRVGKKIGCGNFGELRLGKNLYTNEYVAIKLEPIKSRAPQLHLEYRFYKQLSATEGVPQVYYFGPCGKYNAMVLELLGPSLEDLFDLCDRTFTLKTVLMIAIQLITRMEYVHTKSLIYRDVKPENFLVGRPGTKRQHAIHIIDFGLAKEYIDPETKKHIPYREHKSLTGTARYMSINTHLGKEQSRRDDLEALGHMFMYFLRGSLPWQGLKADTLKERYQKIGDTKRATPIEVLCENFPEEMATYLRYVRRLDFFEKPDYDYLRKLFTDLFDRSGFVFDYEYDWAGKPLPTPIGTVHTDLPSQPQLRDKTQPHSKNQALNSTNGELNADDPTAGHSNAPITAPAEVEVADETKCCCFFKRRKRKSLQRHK

Chain of Serine/threonine-protein kinase pim-2 (Homo sapiens) (Q9P1W9 whole entry, looked up): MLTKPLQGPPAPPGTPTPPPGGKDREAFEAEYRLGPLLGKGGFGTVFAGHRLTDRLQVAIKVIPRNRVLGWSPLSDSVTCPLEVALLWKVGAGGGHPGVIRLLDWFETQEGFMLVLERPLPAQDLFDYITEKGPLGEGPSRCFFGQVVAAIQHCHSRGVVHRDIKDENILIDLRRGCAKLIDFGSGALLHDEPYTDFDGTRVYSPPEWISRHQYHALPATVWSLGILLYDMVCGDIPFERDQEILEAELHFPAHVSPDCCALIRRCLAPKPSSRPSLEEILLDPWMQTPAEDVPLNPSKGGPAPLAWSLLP
Chain of Serine/threonine-protein kinase SIK1 (Homo sapiens) (P57059 whole entry): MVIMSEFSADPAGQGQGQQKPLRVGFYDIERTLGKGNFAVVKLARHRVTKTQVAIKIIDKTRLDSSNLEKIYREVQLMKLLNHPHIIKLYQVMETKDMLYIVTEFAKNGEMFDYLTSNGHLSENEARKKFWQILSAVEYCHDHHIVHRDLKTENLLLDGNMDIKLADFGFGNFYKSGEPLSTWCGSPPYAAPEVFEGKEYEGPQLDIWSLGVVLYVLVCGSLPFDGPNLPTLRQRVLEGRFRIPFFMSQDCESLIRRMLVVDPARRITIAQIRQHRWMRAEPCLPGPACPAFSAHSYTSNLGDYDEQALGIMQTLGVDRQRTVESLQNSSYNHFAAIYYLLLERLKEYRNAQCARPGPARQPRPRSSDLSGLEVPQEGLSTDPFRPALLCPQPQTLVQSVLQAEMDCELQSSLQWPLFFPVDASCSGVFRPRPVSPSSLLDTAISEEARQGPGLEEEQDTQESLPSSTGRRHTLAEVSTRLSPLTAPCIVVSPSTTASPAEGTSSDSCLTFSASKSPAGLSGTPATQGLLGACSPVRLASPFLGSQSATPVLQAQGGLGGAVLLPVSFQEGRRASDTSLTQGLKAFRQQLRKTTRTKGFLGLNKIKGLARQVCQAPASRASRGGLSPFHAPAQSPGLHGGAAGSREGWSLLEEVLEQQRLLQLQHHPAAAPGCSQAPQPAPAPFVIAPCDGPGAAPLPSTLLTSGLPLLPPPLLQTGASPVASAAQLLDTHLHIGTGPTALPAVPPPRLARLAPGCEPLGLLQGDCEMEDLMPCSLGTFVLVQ

On to `COc1cccc(-n2ncc3c(N/N=C/c4ccc(F)cc4)ncnc32)c1`, for which the inhibition was determined as 0.1% in [1]; 0.77% in assay [2]; 0.03% in [3]; 1.85% in assay [4]; 2.88% in assay [5]; 9.59% in assay [6]. Further, the inhibition came to 14% in assay [7]; 6.43% in assay [8]; 13.7% in [9]; 2.42% in assay [10]; 6.85% in assay [11]; 3.31% in [12]. For the same molecule, the inhibition in assay [13] is 5.3%; in [14], 4.45%; in [15] it was 2.25%; in assay [16] it was 4.03%; in assay [17], 4.98%; in assay [18], 3.78%. The inhibition in [19] stood at 4.75%; in assay [20], 3.98%.

Take `Fc1cccc(COc2ccc(Nc3ncnc4sc(-c5ccco5)cc34)cc2Cl)c1`: the inhibition was 0.73% in assay [1]; -1.54% in [2]; -0.36% in assay [3]; 0.95% in assay [4]; 1.47% in [5]; 2.24% in assay [6]. Further, the inhibition in [7] came to 9.68%; in [8] it was 3.95%; in assay [9] it was 5.81%; in [10], 0.55%; in assay [11] it was 2.89%; in assay [12], 2.79%. The inhibition in [13] was determined as 3.11%; in assay [14] it was 0.52%; in assay [15], 2.23%; in assay [16] it was 3.24%; in assay [17] it was 3.14%; in [18], 4.55%. Besides, the figures for the inhibition in [19] and in assay [20] were 4.42% and 4.05%, respectively.

Take `N#Cc1c(NC(=O)c2ccc(F)cc2)sc2c1CCCC2`: the inhibition in assay [1] was -0.05%; in assay [2], 0.71%; in [3], 1.6%; in [4] it was 0.52%; in assay [5], -0.3%; in assay [6] it was 1.57%. Also, the inhibition in [7] was 3.96%; in [8], -1.57%; in [9], 8.23%; in assay [10], 0.78%; in assay [11] it was 0.54%; in assay [12], 0.45%. For the same molecule, the inhibition in assay [13] was 0.89%; in [14], 0.22%; in assay [15], 0.33%; in [16], -0.68%; in [17] it was 1.93%; in [18], 0.85%. The figures for the inhibition in [19] and in [20] were 0.78% and 0.66%, respectively.

In the case of `Cc1cccc(Nc2ncc(-c3ccccc3)o2)c1`, the inhibition in assay [1] was 0.42%; in assay [2], -0.05%; in assay [3], 1.97%; in assay [4], 1.69%; in [5], 0.97%; in assay [6], 3.47%. Also, the inhibition is 12.8% in [7]; -1.34% in assay [8]; 9.41% in assay [9]; 2.6% in [10]; 7.09% in [11]; 2.67% in assay [12]. Moreover, the inhibition was 4.49% in assay [13]; 0.72% in assay [14]; 1.53% in assay [15]; 3.35% in assay [16]; 9.63% in [17]; 2.09% in assay [18]. For the same molecule, the figures for the inhibition in assay [19] and in [20] were 4.93% and 1.92%, respectively.

For `CCn1c(-c2nonc2N)nc2cnc(Oc3cccc(NC(=O)c4ccc(N(C)C)cc4)c3)cc21`, the inhibition in assay [1] was 1.39%; in assay [2] it was -0.12%; in assay [3], 1.67%; in assay [4], 0.33%; in [5] it was -1.26%; in assay [6], 1.57%. In addition, the inhibition in assay [7] was found to be 2.47%; in assay [8], 4.79%; in assay [9], 4.74%; in assay [10] it was 0.53%; in [11] it was 6.31%; in assay [12] it was 10.9%. The inhibition in assay [13] is 52.2%; in assay [14], -0.81%; in assay [15] it was -0.76%; in assay [16], 2.09%; in [17], 7.22%; in assay [18], 1.44%. The inhibition in assay [19] amounted to 1.65%; in [20] it was 1.06%.
